This note sets out measurements from the supplement of paper PMC11417369.

± gives the standard deviation of the averaged measurements. The full ranking holds about 25,000 sequences; the median of “ln(normalized median fluorescence intensity)” is about 8.9, and the highest 2% start at about 10. This excerpt belongs to a sample that is enriched for the highest values.

The assay has as its system PfAP2-LT AP2 domain (GST-tagged). As to the kind of experiment: gcPBM binding intensity (ln(normalized median fluorescence intensity)); higher = stronger DNA binding. The procedure, abridged: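 GST-fused DNA-binding domains of P. falciparum, expressed in E. coli, were applied at about 25 μg on average for 1 h to an Agilent 4 × 180k array of primer-extended double-stranded 36-bp intergenic genomic probes and negative controls. Binding intensity is the highest Masliner-normalised natural-log median intensity across replicate spots of either probe orientation, measured with Alexa488 anti-GST antibody and a 488 nm scan.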
With “TATGAATATCTATACACACACATATATATACTCACT [CACACA_site1597]”, the “gcPBM binding intensity (ln)” value is 9.39 ± 0.36.
For “CATATATAGATATATACACACATACATACATACATA [CACACA_site7748]” the value was 9.3 ± 0.27; for “TATACATATATATATATATATAGATATATTCACGTG [XGTACX_negctrl_site265]”, 9.31 ± 0.21; for “ATTATCTTATGTTATTTATTTGTCCCACATTTGTTA [TGCATGCA_negctrl_site402]”, 8.91 ± 0.46.
As for “TATTTATTAAAACACACACACACACCGACAAAATAA [CACACA_site4293]”, the “gcPBM binding intensity (ln)” value came to 9.97 ± 0.25.
For “TAGACTCCCAGACACACACACACACCCATATAATAT [CACACA_site593]” the value was 10.2 ± 0.35; for “ATATAAATAAATACAACACACATGTCATATCTAAAT [CACACA_site7533]”, 9.12 ± 0.39; for “GTATAATATGAACACACACACACACCCAAAAAAAAA [CACACA_site5152]”, 10.3 ± 0.45.
For “TTTTTTCTTTTATGTGAAATGTAATATTGTTATATA [GTGCAC_negctrl_site715]” the value was 8.51 ± 0.52; for “AATGTATATAATATTAATATGTAAATATATAATCAA [CACACA_negctrl_site1683]”, 8.72 ± 0.39.
For “TATGCACCCAGACACACACACACAACTAAAAAATAA [CACACA_site2567]”, the “gcPBM binding intensity (ln)” value turned out to be 9.8 ± 0.35.
For “TAAATAAGGAAGGAAACACACATTAAAAAATAAATA [CACACA_site618]” the value was 8.84 ± 0.59.
Regarding “CGCGCACCCAGACACACACACACACCCATATATATA [CACACA_site2203]”, the “gcPBM binding intensity (ln)” value was 9.96 ± 0.25.
To “TATATATACAGACACATACACACAAATAAAAAAACA [CACACA_site3413]” belongs 9.39 ± 0.35; to “TAAACACCCATACATACACACATACATACACCCATA [CACACA_site5125]”, 9.63 ± 0.18; to “TAGATACATACACGCACACACATATATAAATAAATA [CACACA_site6157]”, 9.68 ± 0.35.
To “ATAAATATTGGGTGCACACACATAATATATATATAT [CACACA_site2272]” belongs 9.59 ± 0.35; to “AGTAGTCTGGAGAAATGTACACAGTATCTGGTAGCT [XGTACX_site4871]”, 8.86 ± 0.44.
Regarding “TTATTTATAATATATACACACTAACATTATTTATCC [CACACA_site4835]”, the “gcPBM binding intensity (ln)” value is 8.8 ± 0.51.
To “TTTATAATATGTTATACATGCAGGTACCTTTTTGTA [TGCATGCA_site746]” belongs 8.9 ± 0.46.
For “TAAAAATGTAAACACACACACATAAATATATTTTAT [CACACA_site5397]” the value was 9.45 ± 0.26.
To “AAAAAATATAAAAAAACACACAAAAAAAAAAAAAAA [CACACA_site1382]” belongs 8.6 ± 0.59.
In the case of “CATACACCCGGACACACACACACACCCATATATAAT [CACACA_site4494]”, the “gcPBM binding intensity (ln)” value worked out at 10 ± 0.35.
To “AGCACACGCAGACACACACACACACGCACACGCACA [CACACA_site6306]” belongs 10.3 ± 0.23; to “TAATGGAATAAAAATTGTACATATTTTTTTTTTTTT [XGTACX_site7669]”, 8.45 ± 0.36; to “ATAATATGAAAACACACACACACACCCAAAAAAAAA [CACACA_site2011]”, 10.1 ± 0.15.
For “TTAGGCAAGGCGGGGGGTACGTTTTTATATAATTAT [XGTACX_site8029]” the value was 10.2 ± 0.14; for “TTAATAACAAAATAAACACACATATATAAATCCACA [CACACA_site1590]”, 9.09 ± 0.38.
